Source: PubChem BioAssay AID1159614 (National Center for Advancing Translational Sciences (NCATS), 2016)
About 65 (0.1%) of roughly 45,000 compounds were called active. The call rests on the fitted dose curve; in most records, active means well fitted activation curve with a large enough effect; inconclusive means small, poorly fitted or top-dose-only effect; inactive means no such curve, though single readings can be large or run the other way. The sample as a whole holds a higher share of actives than the screen did.

target: Galactocerebrosidase (Homo sapiens) (UniProt P54803); test: A Novel Cell-Based Assay to Identify Small Molecules for B -Galactocerebrosidase; details: 145M-Twi-hGALC-G270D cells (Twitcher mouse brain line with human GALC G270D), HMU-beta-Gal fluorescence, 48 h; series mostly up to 57.5 µM; activation: at the top concentration; further: nearly all actives have a fitted effect of over 65% in size; on activation: 0% is about no effect
Sequence (P54803 whole entry G286D): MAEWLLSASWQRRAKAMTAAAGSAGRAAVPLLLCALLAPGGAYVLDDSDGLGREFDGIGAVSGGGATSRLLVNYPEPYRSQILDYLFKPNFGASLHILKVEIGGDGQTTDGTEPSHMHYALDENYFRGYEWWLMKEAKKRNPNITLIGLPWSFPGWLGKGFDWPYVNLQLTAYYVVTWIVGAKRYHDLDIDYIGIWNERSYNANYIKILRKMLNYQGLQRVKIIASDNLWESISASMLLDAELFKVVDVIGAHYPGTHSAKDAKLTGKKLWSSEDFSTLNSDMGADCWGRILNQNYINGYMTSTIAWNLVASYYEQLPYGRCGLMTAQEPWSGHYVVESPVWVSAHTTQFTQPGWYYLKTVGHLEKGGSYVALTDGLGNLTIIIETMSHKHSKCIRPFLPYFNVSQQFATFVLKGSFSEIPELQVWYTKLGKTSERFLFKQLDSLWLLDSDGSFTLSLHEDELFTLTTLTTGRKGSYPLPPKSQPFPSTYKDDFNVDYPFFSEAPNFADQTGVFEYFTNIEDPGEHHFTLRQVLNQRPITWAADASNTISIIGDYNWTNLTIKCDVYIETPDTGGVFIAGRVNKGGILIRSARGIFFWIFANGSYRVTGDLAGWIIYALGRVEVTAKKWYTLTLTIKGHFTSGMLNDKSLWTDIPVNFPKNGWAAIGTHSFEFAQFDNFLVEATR
From the text: Lysosomal storage diseases (LSDs) are caused by genetic mutations in genes encoding proteins important for normal lysosomal function. Globoid cell leukodystrophy (GLD), mostly known as Krabbe disease, is a prototype of the neurological LSDs caused by deficiency of beta-galactocerebrosidase (GALC). In brain specimens of GLD patients, psychosine levels are substantially elevated. At elevated concentrations, psychosine becomes cytotoxic to neuronal cells, particularly to oligodendrocytes (OLG), neural cells responsible for myelin formation. Therefore, the biochemical disturbances in GLD are manifested by different degrees of brain demyelination resulting in a broad spectrum of neurological manifestations. Most of the FDA-approved therapies are based on enzyme replacement therapeutic (ERT) agents, which treat non-neurological symptoms of Gaucher disease, Fabry disease, few mucopolysaccharidoses and Pompe disease. Unfortunately, in GLD, a primarily neurological LSD, ERT agents, as large molecular weight molecules unable to cross the blood-brain barrier, which makes this an inefficacious therapeutic approach. In GLD, increasing the residual GALC activity just above the critical threshold (~10% of wild type enzymatic activity), the cytotoxic levels of psychosine will be reduced, avoiding the OLGs apoptosis and the subsequent demyelination process. This will translate in disease stabilization and amelioration of GLD patient symptoms.
A cell-based assay in 1,536-well plate format was developed to implement a quantitative high-throughput screening (qHTS) assay using GLD-disease relevant cells to identify small molecules that produce enhancements of the residual enzymatic activity levels of mutants GALC found and prevalent in GLD patients. Compounds that are active may therefore have some therapeutic application for GLD. After the treatment of live cells for a determined period, using a fluorescent GALC specific substrate, the mutant residual GALC activity is measured. This cell-based qTHS assay was used to screen part of the MLPCN library for small molecule able to increase the mutant GALC enzymatic activity. In this assay, increased fluorescent signal corresponds to enhanced levels of mutant GALC residual enzymatic activity. Activation is the desired outcome for this assay.
NIH Chemical Genomics Center [NCGC]
NIH Molecular Libraries Probe Centers Network [MLPCN]
Assay Submitter (PI): Gustavo Maegawa MD,PhD, University of Florida, Gainesville, FL
2)#Two cell lines were established for the assay: 145M-Twi-hGALC-G270D (brain-derived Twitcher cell line stably expressing human GALC-G270D) and 145M-Twi-hGALC-WT (same 145M-Twi stably expressing human GALC wild type). The Twitcher is the murine C57B/6 model for GLD with naturally occurring homozygous nonsense GALC mutation. The 145M-Twi cell line was established at Maegawa lab (Ribbens J et al 2014).
a.#Media: DMEM/F12 (1:1) with 10% fetal bovine-serum (FBS) with penicillin/streptomycin (PS-1X - 100 I.U./mL of penicillin+100 ug/mL of streptomycin).
b.#The 6-Hexadecanoylamino-4-methylumbelliferyl-b-D-galactoside (HMU-B-gal) substrate was prepared as per Wiederschain et al 1992. Using 20-mL borosilicate tubes, 2.20 mg of HMU-b-Gal was added in each tube to prepare substrate-film with a final air-nitrogen stream evaporation to remove all diluent solvents.
c.#The HMUb-Gal substrate buffer consists of 0.2 M Na2HPO4 (sodium phosphate dibasic)/ 0.1 M Citric Acid with the pH adjusted to 5.2 using HCl. Sodium Azide at 0.02% and Sodium Taurocholate (NaTC) at 1 mg/mL were added to this substrate buffer.
d.#The HMU-b-Gal stopping buffer consist of 0.5 M NaHCO3 (sodium bicarbonate) /0.5 M Na2CO3 (sodium carbonate). […] Triton X-100 at 0.25% was added.
4)#Preparation of HMU-b-Gal substrate tubes
Adding 18.6 mL of the HMUb-Gal substrate buffer to each 20-mL tube (2.20 mg of HMU-b-Gal) will reach a concentration of 0.2 mM. Vortex well the tube until the solution is fully homogenized (clear cloudy solution). […]
Potency means the concentration at half of the fitted maximal effect.

activation, inactive:
O=C(O)c1ccc2c(c1)N(Cc1ccc(F)cc1)C(=O)c1ccccc1S2=O (configuration not stated) -9.29%
COc1cccc(C(=O)NC(=O)Nc2ccc(-c3cc(C(F)(F)F)nn3-c3ccccc3)cc2)c1 1.48%
CCOc1ccc(N(CC)S(=O)(=O)N2CCCC(C(=O)Nc3ccc(C(C)=O)cc3)C2)cc1 (configuration not stated) -18%
COc1ccc(S(=O)(=O)NCC(c2ccc(N(C)C)cc2)N2CCc3ccccc32)cc1OC (configuration not stated) 7.29%
Cc1cc(C)c(-c2n[nH]c3c2C(c2ccccc2F)N(CCO)C3=O)c(O)c1 (configuration not stated) -9.56%
COc1ccc(CCNC(=O)c2cc3cccc4c3n2CC(C)S4)c(OC)c1OC (configuration not stated) -2.07%
COc1cccc(Cn2c(CNS(=O)(=O)c3ccc(Cl)s3)nc3cccnc32)c1 7.72%
Cc1ccc(O)c(NC(=O)c2cc(-c3ccc(F)cc3)no2)c1 -4.86%
COc1cc(Cl)c(C)cc1Nc1nnc(-n2nc(C)cc2C)c2ccccc12 -10.6%
COC(=O)c1cc(NC(=O)CCc2c(C)nc3c4c(C)cc(C)nc4nn3c2C)cc(C(=O)OC)c1 -13.4%
O=C(CN1C(=O)c2cccnc2Oc2ccc(Cl)cc21)NCCc1ccccc1 2.45%
O=C(NC1CCN(Cc2ccccc2)CC1)c1ccc(Cn2c(=O)c3ccccc3n(Cc3cccc(F)c3)c2=O)cc1 -3.67%
CCn1c2c(c(=O)n3ncc(C(=O)N4CCN(c5ccccc5)CC4)c13)CN(Cc1ccc(OC)cc1)CC2 -22.7%
CC(C)C(=O)Nc1nc2c(s1)CC(C(C)(C)C)CC2 (configuration not stated) -11%
COc1ccc(OCCCn2c(C)nc3cc(C)c(C)cc32)cc1 -10.3%
COC(=O)/C=C(/C)N -6.02%
Cc1ccccc1OCc1nc2c3cnn(-c4ccccc4F)c3ncn2n1 -6.17%
Cc1ccc(C)c(CN2C(=O)c3ccccc3S(=O)c3ccc(C(=O)N4CCOCC4)cc32)c1 (configuration not stated) 4.19%
COC(=O)c1ccc(NC(=O)CCc2c(C)nc3c(c(C)nn3-c3ccc(C)cc3)c2C)cc1 -11.7%
COc1ccccc1CN1CCC(CNC(=O)c2cnn(-c3cccc(Cl)c3)c2C2CCN(C(=O)OC(C)(C)C)CC2)CC1 -20.3%
O=C(CSc1oc(-c2ccco2)nc1S(=O)(=O)c1ccccc1)c1ccc(Cl)cc1 -25.8%
O=C(Nc1ccccc1Cl)N1CCC(CN2CCCC2)CC1 -6.85%
COc1ccc(-c2cn3c(n2)sc2cc(C(=O)Nc4ccc(F)cc4)ccc23)cc1 0.197%
Cc1cccc(OCCSc2nc3ccccc3n2CC(=O)N2CCCCC2)c1C -30.3%
CCOCCCn1c(SCC(=O)Nc2ccc(CC)cc2)nc2ccccc2c1=O -12.9%
CCOc1ccc(NC(=O)c2cn(C3CCCCC3)c(=O)c3c2c2ccccc2n3C)cc1 -23.7%
COc1ccc(OCC(=O)Nc2cccc(C(=O)OCc3cc(=O)n4nc(C)sc4n3)c2)cc1 0.413%
CCC(=O)N1c2ccccc2CC1C(=O)N1CCN(c2ccccc2)CC1 (configuration not stated) 11.7%
O=C(CCCCn1c(=O)c2ccccc2n(CC(=O)Nc2cccc(C(F)(F)F)c2)c1=O)NCc1ccc2c(c1)OCO2 -1.08%
CC(=O)N1c2ccccc2CC1C(=O)N1CCN(c2ccc(F)cc2)CC1 (configuration not stated) -14.3%
O=C(NCCc1ccccc1)C(=O)NCC(c1ccco1)S(=O)(=O)c1ccccc1 (configuration not stated) -6.34%
COc1ccc(S(=O)(=O)c2cn(C)c3cc(N4CCCCC4)c(F)cc3c2=O)cc1 -9.33%
CCOc1ccc(N(C)S(=O)(=O)c2cc(-c3cnc(C)o3)ccc2OC)cc1 -2.93%
C=Cc1ccc(Cn2c(C(=O)OC)cc3sc(C)cc32)cc1 -7.18%
CCOc1ccc(Nc2nc3c(S(=O)(=O)c4cccc(Cl)c4)nnn3c3ccsc23)cc1 -14.5%
CC1CCCN(c2cc3c(cc2F)c(=O)c(S(=O)(=O)c2cccc(Cl)c2)cn3Cc2ccccc2)C1 (configuration not stated) -16.9%
CCOc1ccc(OCC)c(NC(=O)c2cc(C)nc3c2c(C)nn3-c2cccc(Cl)c2C)c1 -12.6%
CC(=O)Nc1ccc2nc(SCCOc3cc(C)cc(C)c3)sc2c1 -29.8%
CCn1cc2nc(SCc3cccc(F)c3)n(CCc3ccccc3)c(=O)c2n1 -27.4%
CCNC(=O)c1cc2n(n1)CCCN(Cc1ccc(C)cc1)C2=O 2.77%
O=C(NCc1ccccc1Cl)C1CCN(c2ncnc3c2nc2n3CCCCC2)CC1 -0.25%
CCCCN(CC)C(=O)c1c[nH]c2ccc(S(=O)(=O)Nc3cccc(OC)c3)cc2c1=O -12.1%
O=C(CSc1nc(Nc2ccc(F)c(F)c2)c2ccccc2n1)c1ccc(Cl)cc1 -5.29%
Cc1cc(NS(=O)(=O)c2ccc3oc(=O)c4ncn(C)c4c3c2)ccc1Br -7.99%
Cc1ccc(C)c(NC(=O)C2CCCN(S(=O)(=O)c3cn(C)cn3)C2)c1 (configuration not stated) 2.62%
Cc1ccc(NC(=O)CSc2nc3ccccc3c3nc(CCn4cncc4C)nn23)cc1F -12.2%
Cc1cccn2c(=O)c(C(=O)NC(C)c3ccccc3)cnc12 (configuration not stated) -3.71%
Fc1ccccc1Oc1ncnc2c1oc1ccccc12 -10.2%
COc1ccc(-c2cn3nc(N4CCCC(C(=O)NCCCOC(C)C)C4)sc3n2)cc1 (configuration not stated) -13.8%
CCOc1ccccc1NC(=O)CCS(=O)(=O)c1cccc2nsnc12 2.29%
COc1ccc(S(=O)(=O)N2CCN(c3ccc(F)cc3)CC2)cc1-c1noc(C)n1 -17.9%
Cc1ccc(Cn2cc(CCC(=O)NCc3ccc(OC(C)C)cc3)c3ccccc32)cc1 -8.74%
COc1ccc(C2Sc3ccccc3NC3=C2C(=O)c2ccccc23)c(OC)c1OC (configuration not stated) -16.7%
Cc1nn(C(C)C(=O)Nc2ccc(C(C)C)cc2)c(=O)c2c1sc1ccccc12 (configuration not stated) -10.5%
CCOC(=O)c1c(C)n(S(=O)(=O)c2ccc(C)cc2C)c2ccc(NS(=O)(=O)c3ccc(C)cc3C)cc12 -2.18%
O=C(Nc1cccc(Cl)c1)c1csnn1 -15.8%
CN(Cc1ccccc1)c1ccc(-c2nc(-c3ccccc3)no2)cc1[N+](=O)[O-] -39.7%
CC(C)(C)OC(=O)N1CCC(c2c(C(=O)Nc3ccc4c(c3)OCO4)cnn2-c2ccccc2)CC1 -3.46%
Cc1cc(C)cc(OCC(=O)Nc2nc(-c3ccc(F)cc3)ns2)c1 5.22%
CCc1ccc(-n2nc(C)c3c(C)cc(=O)n(CC(=O)Nc4ccc(F)cc4C)c32)cc1 -3.14%
COc1ccc(C)cc1Nc1nc2ccccc2c2nnc(C)n12 -10.1%
COc1cccc(-c2cc(C(=O)Nc3ccc(C)cc3)[nH]n2)c1 -17.3%
COc1ccc(-c2c(C)c3ccc(O)c(CN4CCN(C)CC4)c3oc2=O)cc1OC -9.31%
Cc1ccc(C)c(Oc2c(C(F)(F)F)oc3c(CN4CCN(C)CC4)c(O)ccc3c2=O)c1 -12.2%
Cc1ccc(OCCn2c(CNc3ccccc3C)nc3ccccc32)cc1 -7.23%
COC(=O)c1nc(Cl)c(Cl)nc1N -15.2%
CCc1ccc2ncc3c(-c4ccc(C)cc4)nn(CC(=O)NCc4ccccc4)c3c2c1 -22.7%
Cc1nn(C)c2c1c(C(F)(F)F)cc(=O)n2C(C)C(=O)NCc1ccc(Cl)cc1 (configuration not stated) -22.1%
COc1cccc(C2C(C(=O)Nc3ccc(C)cc3C)=C(C)Nc3c(C(=O)Nc4ccccc4)cnn32)c1 (configuration not stated) -4.64%
CCCCCn1c(=O)[nH]c2cc(C(=O)NCCN(C)CCCC)ccc2c1=O -11.4%
COc1cc(CN(CC2CCCO2)C(=O)c2ccccc2F)cc(OC)c1OC (configuration not stated) -1.53%
CCN(CCCNC(=O)CSc1cc(=O)n(C)c2cc(Cl)ccc12)c1cccc(C)c1 -33%
CCc1nccn1S(=O)(=O)c1cc(Br)ccc1Br -5.8%
COc1cc(C(=O)NCCS(=O)(=O)N2CCN(c3ccccc3)CC2)cc(OC)c1OC -8.87%
CCOC(=O)c1ccc(NC(=O)CCn2cnnn2)cc1 -12.4%
COc1ccc(-n2ccn(CC(=O)Nc3ccc(C)c(C)c3)c(=O)c2=O)cc1OC -14.7%
CCOC(=O)c1c(-c2ccc(OC)cc2)oc2ccc(OCc3ccc(C(=O)OC)cc3)cc12 -11.1%
O=C(NC1CC(=O)N(c2ccc(F)cc2)C1)c1ccc(S(=O)(=O)N2CCCC2)cc1 (configuration not stated) -10.8%
COc1cc(NC(=O)CCn2nc(C)cc2C)cc(OC)c1OC 0.94%
Cc1ccc(Cn2c(CCCNC(=O)C3CCCCC3)nc3ccccc32)cc1 -11.3%
CCN(CC)c1nn2c(=O)c(C(=O)NCCc3ccccc3)cnc2s1 -13%
COc1ccc(-c2ccc(=O)n(CC(=O)Nc3ccc(Br)cc3F)n2)cc1 -6%
COc1cc(Cl)c(NC(=O)CC(C)S(=O)(=O)c2cc3c(cc2C)NC(=O)CO3)c(OC)c1 (configuration not stated) -5.69%
CC(C)(C)C1CCc2c(sc(NC(=O)c3ccccc3F)c2C(=O)N2CCCCC2)C1 (configuration not stated) -13.1%
COc1ccccc1/C=C/c1nc(C#N)c(NC(C)c2ccccc2)o1 (configuration not stated) -13.4%
CCc1cc2c(cc3c(=O)n(CC(=O)NCCc4ccc(OC)c(OC)c4)ncn32)s1 -10.5%
COc1cc(Cl)c(NC(=O)C(NS(=O)(=O)c2cccs2)C(C)C)c(OC)c1 (configuration not stated) -11.2%
CCc1cnc2c(c1SCC(=O)c1ccccc1)c(=O)n(C)c(=O)n2C -5.57%
O=c1[nH]c2cc(Br)ccc2n2cccc12 -12.7%
CCOC(=O)c1ccc(-c2ccc(/C=C(\C#N)C(=O)Nc3ccc(C)cc3)o2)cc1 -11.5%
CCN(C(=O)c1sc2cc(OC)ccc2c1Cl)c1ccccc1 -1.23%
CCCCN1C(=O)c2[nH]nc(-c3ccccc3O)c2C1c1cccc(OCc2ccccc2)c1 (configuration not stated) -9.56%
COc1ccccc1N1CCN(c2ncnc3onc(-c4cccc(Cl)c4)c23)CC1 -9.65%
Nc1ncc(S(=O)(=O)Nc2ccc(OC(F)(F)F)cc2)cn1 -4.92%
COc1cccc2c1cc1c(=O)n(CC(=O)N3CCN(c4cccc(Cl)c4)CC3)nc(C)n12 -10.9%
Cc1cccc(NC(=O)c2nnn(CC(=O)Nc3ccc(C(C)C)cc3)c2N)c1C -16.1%

Potency, active:
COc1ccc(-c2c(C)c3ccc(O)c(CN4CCCC4)c3oc2=O)cc1OC 39.8 µM
